Experimental findings from PubChem BioAssay AID2284205 (EPA ToxCast) are described below.

The structures appear in SMILES notation. Calls of active or inactive are those of the source. Rule for the calls: active = hit-call score of the fitted dose curve at least 0.9, where 1 is the maximum; inactive = score below 0.9.

This assay deals with Peroxisome proliferator-activated receptor gamma (Homo sapiens) (UniProt P37231). Briefly: ERF_TW_NR_hPPARG: Eurofins (ERF) Nuclear Receptor (NR) Radioligand Binding LeadHunter Assay for human Peroxisome Proliferator-activated Receptor gamma (PPARg) Agonism, conducted at Taiwan lab site. The procedure: ERF_TW_NR_hPPARG is a biochemical, single-readout assay that uses extracted gene-proteins in a cell-free assay. Measurements were taken 24 hour after chemical dosing in a 96-well plate. See PPARgamma Human NHR Binding (Agonist Radioligand) Assay, Panlabs.ERF_TW_NR_hPPARG is an assay component calculated from the ERF_TW_NR_hPPARG assay. It is designed to measure radioligand binding using a type of binding reporter as detected by scintillation counting with radiometry technology.Data from the assay component ERF_TW_NR_hPPARG was analyzed at the assay endpoint, ERF_TW_NR_hPPARG, in the positive analysis fitting direction relative to DMSO as the negative control and baseline of activity. Using a type of binding receptor, gain-of-signal activity can be used to understand changes in binding receptor as they relate to gene PPARG.To generalize the intended target to other relatable targets, this assay endpoint is annotated to the nuclear receptor intended target family, where the subfamily is non-steroidal.
Human recombinant PPARgamma-LBD expressed in insect cells are used in modified Tris-HCl buffer pH 7.2. A 0.03 ug aliquot is incubated with 5 nM [3H]Rosiglitazone and 1 ug anti-GST antibody for 24 hours at 4C. Non-specific binding is estimated in the presence of 10 uM rosiglitazone. Receptors are counted to determine [3H]Rosiglitazone specifically bound. […]

Chain of Peroxisome proliferator-activated receptor gamma (Homo sapiens) (P37231 whole entry, looked up): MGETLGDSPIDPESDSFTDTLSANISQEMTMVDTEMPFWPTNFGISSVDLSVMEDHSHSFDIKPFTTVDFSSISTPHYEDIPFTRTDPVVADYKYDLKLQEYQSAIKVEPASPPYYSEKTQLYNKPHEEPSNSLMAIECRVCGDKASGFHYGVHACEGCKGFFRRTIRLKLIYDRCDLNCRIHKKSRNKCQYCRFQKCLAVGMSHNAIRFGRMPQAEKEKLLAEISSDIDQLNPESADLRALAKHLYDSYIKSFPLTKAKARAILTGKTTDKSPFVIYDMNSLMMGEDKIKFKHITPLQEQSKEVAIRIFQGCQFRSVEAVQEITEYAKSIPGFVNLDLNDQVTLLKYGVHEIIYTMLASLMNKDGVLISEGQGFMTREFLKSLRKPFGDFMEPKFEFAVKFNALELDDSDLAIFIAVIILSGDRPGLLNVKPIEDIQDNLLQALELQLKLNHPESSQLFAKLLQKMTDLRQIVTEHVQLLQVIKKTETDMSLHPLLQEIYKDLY

Regarding `O=C(O)C(F)(F)C(F)(F)C(F)(F)C(F)(F)C(F)(F)C(F)(F)C(F)(F)C(F)(F)F`, the AC50 was 18.6 µM (active).
On to `COC(=O)C(F)(F)C(F)(F)OC(F)(C(F)(F)F)C(F)(F)OC(F)=C(F)F` (configuration not stated), for which the AC50 is 3.72 µM (active).

For orientation: AC50 means the concentration at which the activity in the assay is half-maximal.
